Records with an inconclusive call do not appear. Active and inactive are the calls of the source. Calls come from the whole dose curve; as a rule, active = well fitted inhibition curve with a large enough effect in the repeat runs; inconclusive = weak or mixed curves; inactive = no such curve, though single readings can be large or run the other way.
molecular target: Cytochrome P450 3A4 (Homo sapiens) (UniProt P08684); assay: Cytochrome P450 Family 3 Subfamily A Member 4 (CYP3A4) small molecule antagonists: luciferase reporter qHTS assay (AID 1671201); conditions: P450-Glo CYP3A4 enzyme, luciferin luminescence, 1 h; series mostly up to 115 µM; activity change, negative = inhibition: at the top concentration; note: nearly all actives have a fitted effect of over 50% in size
Sequence (P08684 whole entry, looked up): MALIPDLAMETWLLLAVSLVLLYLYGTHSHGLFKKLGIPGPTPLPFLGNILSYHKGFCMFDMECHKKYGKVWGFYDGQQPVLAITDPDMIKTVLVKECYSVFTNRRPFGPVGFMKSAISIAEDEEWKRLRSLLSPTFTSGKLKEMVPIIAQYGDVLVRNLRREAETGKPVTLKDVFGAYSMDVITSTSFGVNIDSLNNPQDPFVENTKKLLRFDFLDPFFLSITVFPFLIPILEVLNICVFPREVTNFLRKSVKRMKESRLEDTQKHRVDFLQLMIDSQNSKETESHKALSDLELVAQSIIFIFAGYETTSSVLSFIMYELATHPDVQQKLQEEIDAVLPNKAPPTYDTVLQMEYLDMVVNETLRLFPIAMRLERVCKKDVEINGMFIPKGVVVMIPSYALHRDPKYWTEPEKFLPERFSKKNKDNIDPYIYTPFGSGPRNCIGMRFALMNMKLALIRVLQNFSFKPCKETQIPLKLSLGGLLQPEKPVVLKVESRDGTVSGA
Summary of the method: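 P450-Glo CYP3A4 system with proluciferin substrate; compounds preincubated 10 min RT with enzyme-substrate mix, then NADPH regeneration added for 1 h RT. Detection reagent 20 min, luminescence read as relative luminescence units.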
% is set by controls: 0 for no effect and ±100 for the full control effect; potency is the fitted concentration of half-maximal effect.

SMILES	Potency	activity change, negative = inhibition
c1ccc(CCCc2ccncc2)cc1	0.448 µM (active)	–
CCN(CC)c1ccc(C(=C2C=CC(=[N+](CC)CC)C=C2)c2ccc(S(=O)(=O)O)cc2S(=O)(=O)[O-])cc1	8.94 µM (active)	–
CC(C)(O)CCc1ccccc1	–	3.12% (inactive)
CC(=O)OCC(C)C	–	15.2% (inactive)
CC(C)(O)c1coc(S(=O)(=O)NC(=O)Nc2c3c(cc4c2CCC4)CCC3)c1	22.4 µM (active)	–
CCCCCCCCCCCCCCCC(=O)OCC	–	0.905% (inactive)
CCCCCCCCCCCCCC(=O)OCC(O)CO (configuration not stated)	–	-9.43% (inactive)
Cc1cccc(C)c1NC(=O)c1cc(S(N)(=O)=O)c(Cl)cc1O	–	0.275% [at 52.9 µM] (inactive)
CC1CCCC(=O)C1=O (configuration not stated)	–	0.968% (inactive)
Nc1ccc(F)cc1	–	-3.47% (inactive)
CCOc1ncc(F)c(=O)[nH]1	–	10% [at 52.9 µM] (inactive)
O=S(=O)(O)CO	–	10.7% (inactive)
CCC(Cl)CC(Cl)C(Cl)C(Cl)C(Cl)C(C)Cl (configuration not stated)	–	36.6% [at 23.6 µM] (inactive)
CCC(C)(C)C(=O)O	–	4.21% (inactive)
CCOC(=O)C(C)O (configuration not stated)	–	1.53% (inactive)
CCC(CO)(CO)CO	–	10.2% (inactive)
CCN(Cc1cccc(S(=O)(=O)O)c1)c1ccc(C(=C2C=CC(=[N+](CC)Cc3cccc(S(=O)(=O)O)c3)C=C2)c2ccccc2S(=O)(=O)[O-])cc1	14.2 µM (active)	–
CCN(CC)c1cccc(O)c1	20.4 µM (active)	–
CCCCCCC(O)CCCCCCCCCCC(=O)OC (configuration not stated)	–	52.5% (inactive)
COC(C)(C)OC	–	6.65% (inactive)
O=C(O)CO	–	3.45% (inactive)
CCCCOC(=O)CCCCC(=O)OCCCC	–	37.3% (inactive)
FC(F)(F)C(F)(F)C(F)(F)C(F)(F)CCI	–	5.37% [at 52.9 µM] (inactive)
COC1CCC=CO1 (configuration not stated)	–	4.02% (inactive)
[Cl][Nd]([Cl])[Cl]	–	5.6% (inactive)
NC(=O)CCCCC(N)=O	–	10.1% (inactive)
CC(C)N(C)C	–	0.649% (inactive)

Source: PubChem BioAssay (Tox21)
